USP7 block: human USP7 deubiquitinase inhibition; Q93009; purified USP7, Ub-rhodamine cleavage fluorescence; inhibition, % at 20 µM; 0.3% of 47,000 active; AID 1645854
UCHL1 inh: blocks human UCHL1 ubiquitin-rhodamine cleavage; P09936; inhibition, % at 20 µM; purified UCHL1, Ub-rhodamine cleavage fluorescence; 0.2% of 47,000 active
USP30 inh: human USP30 deubiquitinase inhibition; Q70CQ3; purified USP30, Ub-rhodamine cleavage fluorescence; inhibition, % at 25 µM; 5.3% of 47,000 active; AID 1645860
USP17 block: blocks human USP17 ubiquitin-rhodamine cleavage. A8MUK1. 6.5% of 47,000 active. purified USP17, Ub-rhodamine cleavage fluorescence, 3 h. inhibition, % at 50 µM
USP8 block: inhibitors of human USP8 deubiquitinase; P40818; 4.2% of 47,000 active; inhibition, % at 20 µM; purified USP8, Ub-rhodamine cleavage fluorescence, 30 min
USP10 block: human USP10 deubiquitinase inhibition; Q14694; purified USP10, Ub-rhodamine fluorescence, 60 min; inhibition, % at 20 µM; 1.1% of 47,000 active
* hit, by the source's call; x = no result shown. Only some compounds are listed: those with a hit (about 12% of all), similar ones and a draw of the others. No stated cut-off is given here; in the data, active means inhibition above about 30%; inactive means the rest.

SMILES	USP7 block	UCHL1 inh	USP30 inh	USP17 block	USP8 block	USP10 block
CC1=C(CO)C(=O)O[C@@H]([C@@H](C)[C@H]2CC[C@H]3[C@@H]4C[C@H]5O[C@]56[C@@H](O)C=CC(=O)[C@]6(C)[C@H]4CC[C@]23C)C1	3.9	3.8	83.0*	72.1*	8.9	11.7
O=C(CCSCc1cccc(F)c1)NCCc1ccc(Cl)cc1	-6.4	4.8	36.8*	13.9	6.8	9.2
CSCCC(NC(=O)c1sccc1C)c1nnc2ccccn12 (centres undefined)	3.7	1.6	40.6*	14.7	15.4	4.4
COc1ccc(NC(=O)CN2C(=O)c3ccccc3Sc3ccc(C(=O)N4CCCC4)cc32)cc1OC	12.5	4.7	24.5	55.0*	13.2	4.8
O=C(CCc1c[nH]c2ccccc12)OCC(=O)c1cc2c3c(c1)CC(=O)N3CCC2	x	14.2	x	62.2*	32.2*	16.6
O=C(c1nc(-c2cn(-c3cccc(F)c3)nn2)no1)N1CCOCC1	-7.6	-1.1	-0.7	-7.4	3.5	1.2
Cc1nc(N2CCOCC2)ncc1-c1cc(=O)[nH]c(Nc2nc(C)c3ccccc3n2)n1	3.3	0.7	18.1	12.2	14.5	2.1
CCc1ccc(C2CN3C(=O)N(c4ccccc4OC)C(=O)[C@]3(C)c3[nH]c4ccccc4c32)cc1 (some centres undefined)	0.9	5.3	15.0	5.8	12.1	2.1
COc1ccc(S(=O)(=O)Nc2cc(C(=O)NCc3ccc(F)cc3Cl)ccc2N2CCOCC2)cc1	3.4	3.7	-11.5	1.8	-0.1	-0.7
CCCc1cc(C2CCCN2C(=O)c2cc(C(C)C)no2)no1 (centres undefined)	-0.7	-1.1	-1.1	-2.2	-2.6	0.0
O=C(Cn1c(=O)n(Cc2ccccc2)c(=O)c2nscc21)NCc1ccco1	-28.0	-0.9	-22.8	41.9*	20.1	2.3
COc1ccc(CN2C(=O)N[C@@H](CCC(=O)Nc3cccc(Cl)c3)C2=O)cc1	7.3	1.3	25.8	13.9	25.1	12.0
CCOC(=O)c1nn(-c2ccc(F)cc2)c2c1CCCCC2	-35.1	3.9	13.0	11.9	10.8	4.0
O=C(CSc1nnc2ccc(-c3ccccc3)nn12)Nc1ccc(F)cc1	2.3	3.4	34.2*	43.1*	-20.1	5.2
O=C(Nc1ccc2nc(CCc3ccccc3)[nH]c2c1)c1ccncc1	5.6	1.0	19.9	5.4	0.4	-2.8
Cc1c(OCC(=O)Nc2nc3ccccc3[nH]2)ccc2c3c(c(=O)oc12)CCC3	7.2	2.2	51.6*	37.1*	8.3	7.6
Cc1ccc(Nc2nc(N3CCCC3)nc3c2cnn3C)cc1Cl	8.8	0.4	7.8	18.5	16.9	-6.0
Cc1ccc(-c2c(NC(=O)c3cccs3)n(C)c3ccccc3c2=O)cc1	8.5	6.3	27.3	22.3	31.7*	16.0
O=C(Cn1c(=O)n(-c2ccc(CC(=O)NC3CCCC3)cc2)c(=O)c2ccccc21)NCc1ccco1	-7.8	-3.9	-40.6	-23.9	-14.2	1.5
CCCCNc1ncnc2c1sc1nc(CCCC)c3c(c12)CC(C)(C)OC3	2.2	0.0	14.2	44.9*	6.6	4.8
COc1ccc(NC(=O)C2C3C=CC4(O3)C2C(=O)N(Cc2ccccc2)C4C(=O)NC2CCCCC2)cc1 (centres undefined)	-59.6	1.2	39.5*	11.8	12.2	0.1
O=S(=O)(c1cc(F)cc(F)c1)N1CCCn2c(nc3ccccc32)C1	-3.8	-1.5	37.9*	31.7*	-1.7	1.4
COc1ccc(NS(=O)(=O)c2cc(NC(=O)CCc3nc4ccccc4s3)ccc2C)cc1	-2.2	1.8	35.2*	59.6*	22.1	18.4
Cc1ccc(CN2CC[C@@H]3[C@@H](CO[C@@H]3CNS(C)(=O)=O)C2)o1	-2.4	0.2	-16.2	-18.2	-63.4	-5.8
COc1cc(C)ccc1OCC(=O)Nc1sc2c(c1-c1nc3ccccc3[nH]1)CCCC2	-9.2	-6.4	-41.4	-21.1	-25.8	-5.0
SMILES	USP7 block	UCHL1 inh	USP30 inh	USP17 block	USP8 block	USP10 block
CNC(=O)N[C@H]1C[C@H]2CN(Cc3ccccc3)c3ccccc3CN2C1	-69.6	-16.6	-297.0	-75.7	-44.2	-4.6
O=C(NCc1ccco1)C(=O)Nc1ccc(F)c(Cl)c1	0.0	-0.7	-10.9	34.9*	0.4	3.3
COc1ccc2c(Cl)c(C(=O)NC3CCCCCC3)sc2c1	5.0	1.0	-6.2	-5.2	-24.2	4.6
CNC(=O)c1c2n(c3ncccc13)CC(C)N(C(=O)c1ccc(Cl)cc1)C2 (centres undefined)	0.1	0.0	-7.5	0.8	5.4	0.4
CCc1nc2sc3c(NCCN4CCOCC4)ncnc3c2c2c1COC(C)(C)C2	-0.2	-0.5	-0.3	5.1	0.1	-0.2
Cc1nc(-c2noc3ccc(C(=O)NCc4ccncc4)cc23)cs1	-1.6	-1.7	-16.9	-42.5	2.8	1.6
Cc1nc(N2CCCC2)ncc1-c1cc(=O)[nH]c(Nc2ccc(Cl)cc2Cl)n1	13.7	2.9	27.1	16.4	1.2	51.3*
COCCn1cc2c3c(cccc31)CN(C(=O)c1ccc(F)cc1F)CC2	-23.7	-14.6	-254.4	-77.3	-36.1	-12.0
Cc1ccc(Nc2nc(N3CCN(c4ccc(F)cc4)CC3)nc3c2cnn3C)cc1	4.3	2.8	31.4*	12.8	26.6	2.1
O=C(N[C@@H]1CN(Cc2ccoc2)[C@@H]2COC[C@@H]21)c1cscn1	0.0	-1.9	-7.2	-15.4	-60.1	-0.4
COc1cc2c(c(OCC(=O)Nc3ccc4c(c3)OCCO4)c1)C(=O)O[C@@H](C)CCCC(=O)CCCCC2	3.2	0.9	51.3*	22.2	68.3*	31.7*
Cc1ccc(-n2c(=O)[nH]c3c(C(N)=O)nc(-c4cccnc4)nc32)cc1	3.9	0.0	33.6*	34.2*	6.9	-4.3
COc1cccc(NC(=O)Nc2ccc(NC(C)=O)cc2)c1	3.7	-1.1	-3.2	22.0	1.5	2.1
CN1CCOc2cc(S(=O)(=O)NC3CCCCNC3=O)ccc21 (centres undefined)	1.1	0.3	-7.4	-10.3	1.4	-1.8
CCCc1cc(-c2cc(=O)n3[nH]c(C)c(CC)c3n2)no1	-14.5	-15.7	0.9	-2.5	-164.3	-3.9
Cc1ccc(CNC(=O)Cn2cnc3c(cnn3-c3cccc(Cl)c3)c2=O)cc1	5.5	-0.3	8.7	1.5	6.8	-5.9
O=C(Nc1cc(C(F)(F)F)cc(C(F)(F)F)c1)c1ccc(-c2ccccn2)s1	9.0	1.7	41.0*	18.9	-4.6	15.2
O=C(Cn1cnc2c(oc3ccccc32)c1=O)NCc1ccccc1Cl	15.5	4.1	-0.5	87.2*	22.0	5.3
